Source: PubChem BioAssay
VACV mCherry inh: qHTS for Stage-Specific Inhibitors of Vaccinia Orthopoxvirus: mCherry Reporter Primary qHTS; Vaccinia virus mCherry reporter infection, fluorescence; Potency, µM (highest dose often 36.5 µM), inactives show at the top dose activity change, negative = inhibition, usual class: inhibitors; hit rate 0.63% among 310,000; AID 720579, 2013; calls by dose curve; tested in A549 cells; also: nearly all actives have a fitted effect of over 35% in size
HCV inhibitor: qHTS Assay for Inhibitors of Hepatitis C Virus (HCV); Huh7.5.1 HCVcc-Cre infection, luciferase reporter, 44 h; Potency, µM (top dose mostly 41.8 µM), for the others: at the highest dose activity change, negative = inhibition, actives largely listed as inhibitors; hit rate 3.4% among 340,000; AID 651820, 2012; active = well fitted inhibition curve with a large enough effect; inconclusive = small, poorly fitted or top-dose-only effect, or another doubt; inactive = no such curve, though single readings can be large or run the other way
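A cell-based infection assay in which seeded cells (1,000 per well) receive test compound after 4 h, are inoculated with HCVcc-Cre at approximately 0.5 moi, and are incubated 44 h before luminescence detection.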
Lassa entry inh: qHTS for Inhibitors of binding or entry into cells for Lassa Virus; Lassa virus pseudotype entry inhibition, cell reporter; Potency, µM (doses to about 37.9 µM), for inactives: at the highest dose activity change, negative = inhibition, most hits filed as inhibitors; hit rate 1.2% among 300,000; AID 540256, 2011; calls by dose curve; tested in HEK293 cells; also: nearly all actives have a fitted effect of over 50% in size
VACV Venus inh: qHTS for Stage-Specific Inhibitors of Vaccinia Orthopoxvirus: Venus Reporter Primary qHTS | Vaccinia virus Venus reporter expression, fluorescence | Potency, µM (top dose mostly 36.5 µM), inactives show at the top dose activity change, negative = inhibition, most hits filed as inhibitors | hit rate 0.46% among 330,000; calls by dose curve; tested in A549 cells; also: nearly all actives have a fitted effect of over 30% in size
Marburg entry inh: qHTS for inhibitors of binding or entry into cells for Marburg Virus. Marburg virus pseudotyped entry inhibition, cell reporter. Potency, µM (titrated, usually from 37.8 µM), for inactives: at the top dose activity change, negative = inhibition, hits mostly inhibitors. hit rate 1.8% among 300,000; calls by dose curve; tested in HEK293 cells
Numbers without * were called inactive; i = inactive; ? = inconclusive; . = no result shown; [ ] = remark or other dose. Rows were chosen to be rich in hits. Some 4.6% of all compounds tested hit in one or more screens of this group. % is scaled to controls: 0 for no effect and ±100 for the full control effect; potency is read from the fitted curve at half-maximal effect.

SMILES	VACV mCherry inh	HCV inhibitor	Lassa entry inh	VACV Venus inh	Marburg entry inh
CCN1CCCC1CNC(=O)c1cnn(-c2nccc(-c3cccs3)n2)c1C(C)C (configuration not stated)	-21%	.	.	-10%	.
N/C(Cc1ccc(Cl)cc1)=N\OC(=O)CCc1ccccc1	i	.	.	-19%	.
COc1ccc(/C=N/NC(=O)c2ccc(N3CCCC3=O)cc2)cc1	i	-17%	?	6%	-13%[46.1 µM]
Cc1ccc(CSCCNC(=O)c2ccc(N(C)S(=O)(=O)c3ccccc3)cc2)cc1	.	11µM*	?	?	?
COc1cc(/C=C(\C#N)C(=O)Nc2nnc(C(F)(F)F)s2)ccc1OCc1ccc(C(F)(F)F)cc1C(F)(F)F	.	.	15µM*	.	-19%
Clc1ccc(CN2C3=NCCN3c3ccccc32)cc1Cl	.	10µM*	-22%	.	?
C=CCc1cccc(/C=N/NC(=O)CCCNc2ccc(C)cc2)c1O	13µM*	-11%	?	?	?
Cc1nc2ccc(NS(=O)(=O)c3ccc4c(c3)OCCO4)cc2s1	.	3.2µM*	?	?	?
Cc1nc2ccc(NC(=O)c3cc(S(=O)(=O)N4CCOCC4)ccc3C)cc2s1	.	?	-21%	?	?
CN(C)CC/C=C1/c2cc(F)ccc2CSc2ccc(F)cc21	-3%	?	?	-15%	?
COc1ccc(C(C)NCCC(c2ccc(OC(C)C)cc2)c2ccccc2OC)cc1 (configuration not stated)	?	10µM*	-26%[46.1 µM]	11µM*	?
CC(NC(=O)Cn1c(=O)[nH]c2ccsc2c1=O)C12CC3CC(CC(C3)C1)C2 (configuration not stated)	.	2%	6%	.	-24%
COc1ccc(-n2nnnc2S(=O)(=O)Cc2ccc(C(=O)O)cc2)cc1	.	-15%	-10%	.	?
CCC(=O)c1cc(-c2nc3ccccc3n2C)n(C)c1	-10%	-13%	0%	-26%	16%
Cc1ccc(S(=O)(=O)N2CCN(c3nc(-n4c(=O)[nH]c5ccccc54)nc4ccccc34)CC2)cc1	-23%	.	.	-28%	.
CCN(CC)CCCN(C(=O)c1ccc(Br)cc1)c1nc(-c2ccc(OC)cc2)cs1	?	?	?	-17%	3.5µM*
O=C(N[C@@H]1c2ccccc2C2(CCN(C(=O)c3ccc4c(c3)OCCO4)CC2)[C@H]1O)c1cccnc1	-2%	.	.	6%	.
CCOCCCn1c(=S)[nH]c2cc(C(=O)NCCN(CC)CC)ccc2c1=O	.	13µM*	-8%	.	?
Cc1cccc(C)c1NC(=O)CN(C)S(=O)(=O)c1ccc2c(c1)n(C)c(=O)c(=O)n2C	-9%	.	-29%[46.1 µM]	1%	8%[46.1 µM]
O=C1CCCC=C1C(O)COCc1ccccc1 (configuration not stated)	.	.	.	.	3%[14.2 µM]
CCOC(=O)C1=C(C)NC(SCC(N)=O)=C(C#N)C1c1cccs1 (configuration not stated)	.	9%	1%	-17%	-22%
CNc1ccc(C=O)cc1Cl	-9%	.	.	-6%	.
CCc1ccccc1NC(=O)c1ccc(CN2CCC(Cc3ccccc3)CC2)cc1	.	13µM*	?	?	?
Cc1nn2c(C(F)(F)F)cc(-c3ccc(OC(C)C)cc3)nc2c1C#N	-19%	.	26%[46.1 µM]	-18%	0%[46.1 µM]
CCN(CC)CCNC(=S)Nc1ccc2nc(N3CCN(C)CC3)cc(C)c2c1	-16%	?	?	-27%	?
SMILES	VACV mCherry inh	HCV inhibitor	Lassa entry inh	VACV Venus inh	Marburg entry inh
C[C@@]12C(=O)OC(=O)[C@]1(C)C1CCC2O1	1.1µM*	0.5µM*	.	1.3µM*	.
Cc1ccc(NC(=O)C2CCCC2)cc1Cl	14%	1%	-27%[46.1 µM]	20%	?
CCCn1c(/C=N/Nc2nc3ccccc3[nH]2)nc2ccccc21	10µM*	?	13µM*	?	?
CC(C)CC(=O)NC(NC(=S)Nc1cccc2cccnc12)C(Cl)(Cl)Cl (configuration not stated)	.	?	?	?	14µM*
CCOC(=O)c1sc(NNC(=O)c2ccc(C)cc2)nc1C	-23%[7.34 µM]	-18%	-27%	-5%[7.34 µM]	-12%[46.1 µM]
COc1cc2ccccc2cc1C(=O)Nc1cccnc1	-30%	32µM*	-3%	-26%	?
COc1ccc(NC(=O)Cc2coc3cc(C)c(C(C)C)cc23)cc1S(=O)(=O)N1CCOCC1	?	7.1µM*	?	?	?
COc1ccccc1-c1ccnc(-n2ncc(C(=O)NCc3cccc(C)n3)c2C)n1	-12%	.	.	6%	.
COc1cccc(/C=N/Nc2ncnc3scc(-c4ccccc4)c23)c1O	2µM*	?	5.2µM*	?	1.4µM*
C/C(CCN1CCCc2nc(C)c(C)cc21)=N\OC[C@@H](O)[C@H]1O[C@@H]2OC(C)(C)O[C@@H]2[C@H]1O	.	.	.	.	-8%[14.2 µM]
c1ccc(-c2cc(-c3ccc(N4CCOCC4)cc3)nc3ccccc23)cc1	-22%	-11%	?	-16%	?
COCCCNC(=O)CN1C(=O)COc2ccc(S(=O)(=O)N3CCCC3)cc21	3%	.	1%[46.1 µM]	0%	-11%[46.1 µM]
O=C(N/N=C/c1cccc(F)c1)c1c(O)c2ccccc2[nH]c1=O	-20%	13µM*	3%	-12%	1%
Cc1cc(=O)[nH]c(NN=Cc2cc(Br)ccc2O)n1	2µM*	?	10µM*	?	2µM*
C=CCc1cccc(CNc2cnc3ccccc3c2)c1O	.	7.9µM*	.	.	.
COC(=O)c1ccc2c(=O)n(C3CCCCC3)c(SCC#N)nc2c1	.	4%	?	.	0.015µM*
COc1ccccc1CNC(=O)c1cnc2sc(N3CCOCC3)nn2c1=O	-5%	.	16%[46.1 µM]	-15%	.
Cc1ccc(NS(=O)(=O)c2ccc(Cl)c(NC(=S)NC(=O)C3CCCCC3)c2)cc1Cl	?	11µM*	?	?	?
CS(=O)(=O)c1ccccc1C(=O)Nc1cccc(-c2nc3ccccc3o2)c1	.	11µM*	.	.	.
CC(C)(C)NC(=O)NC(=O)COC(=O)c1cccc(NS(=O)(=O)c2ccc(F)c(F)c2)c1	i	1%	10µM*	-27%	?
COc1ccc(NC(=O)c2ccc(-c3ccc(-c4noc(C)n4)cc3C)cc2)cc1N1CCN(C)CC1	-14%	?	?	?	2.5µM*
O=C(Cc1ccc(OCCC2CCCCC2)cc1)NO	?	.	.	-15%	.
Cc1ccccc1Nc1oc(-c2ccccc2)nc1-c1ccc(C(F)(F)F)cc1	.	.	?	.	17%[14.2 µM]
CC(=O)N(c1ccccc1)C1CC(C)N(C(=O)c2ccccc2)c2ccccc21 (configuration not stated)	i	-29%	-22%	-22%	?
Cc1c(OCC(=O)N2CCC(C(=O)O)CC2)ccc2c3c(c(=O)oc12)CCC3	-3%	0.32µM*	.	-4%	.
O=C(c1ccco1)N(CCCN1CCOCC1)c1nc(-c2ccc(F)cc2)cs1	-18%	11µM*	?	?	?
COc1ccc(NC(=O)C(Cc2ccccc2)NS(=O)(=O)c2ccc3c(c2)CCN3C(C)=O)cc1 (configuration not stated)	-13%	.	-9%[46.1 µM]	3%	?
C=CCc1ccccc1OCC(CN1CCCCC1)OC(C)=O (configuration not stated)	-14%	-9%	16%	-13%	2%
COc1ccc(Nc2nc(-c3ccccc3)nc3ccccc23)c(OC)c1	?	2µM*	-15%[46.1 µM]	-10%	?
CNCCCC1c2ccccc2C=Cc2ccccc21	-10%	?	?	?	3.5µM*
